# Experimental data as given in the supplement of paper PMC9262897, “Low-cost anti-mycobacterial drug discovery using engineered E. coli” (Nature Communications, 2022).
# Where a name gives a salt, the structure may show the parent alone. ± gives the standard deviation of the averaged measurements.
# Tests used:
# Assay in all cases: growth (OD600 after 10 h); higher = more growth (less inhibition)
# [1] = system: E. coli TESEC Alr+ wild-type control; conditions: compound 0.1 mM; raw OD600 reference: median of DMSO wells 0.241, cell-free background 0.041
# Description: (§1)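 TESEC Mtb Alr E. coli, or the Alr+ wild-type control, in 384-well plates with Prestwick library compounds at 0.1 mM and 1% DMSO, across arabinose induction levels of 1E3 to 1E7 nM. Growth is read as OD600 after 10 h at 37 °C in triplicate biological replicates.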
# [2] = system: E. coli TESEC Mtb Alr; conditions: compound 0.1 mM
# Description: as §1
# [3] = system: E. coli TESEC Mtb Asd; conditions: compound 0.1 mM
# Description: (§2)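 TESEC E. coli strains in which the native enzyme is deleted and replaced by arabinose-inducible Mtb Asd, DapB, CysH or TrpD, each grown in its selective medium. Strains were screened against the Prestwick library at 0.1 mM and 1% DMSO in 384-well format at low and high arabinose induction. Growth is read as OD600 after 10 h in triplicate.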
# [4] = system: E. coli TESEC Mtb DapB; conditions: compound 0.1 mM
# Description: as §2
# [5] = system: E. coli TESEC Mtb Alr; conditions: compound 0.1 mM; remark: listed apart in the source
# Description: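 TESEC Mtb Alr E. coli (ΔaraC ΔtolC ΔentC Δalr ΔdadX, arabinose-inducible Mtb Alr) or the Alr+ wild-type control strain, grown in defined M9-fructose medium without D-alanine in 96-well plates with Prestwick library compounds at 0.1 mM and 1% DMSO. Low Alr induction is 0.1 µM arabinose and high induction is 10 mM arabinose.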
# [6] = arabinose 1000 nM, raw OD600 reference: median of DMSO wells 0.294, cell-free background 0.041
# [7] = arabinose 10000 nM, raw OD600 reference: median of DMSO wells 0.264, cell-free background 0.041
# [8] = arabinose 100000 nM, raw OD600 reference: median of DMSO wells 0.201, cell-free background 0.041
# [9] = arabinose 1000000 nM, raw OD600 reference: median of DMSO wells 0.193, cell-free background 0.041
# [10] = arabinose 10000000 nM, raw OD600 reference: median of DMSO wells 0.146, cell-free background 0.041
# [11] = arabinose induction (level): High, raw OD600 reference: median of DMSO wells 0.331, cell-free background 0.041
# [12] = arabinose induction (level): Low, raw OD600 reference: median of DMSO wells 0.417, cell-free background 0.041
# [13] = arabinose induction (level): High, raw OD600 reference: median of DMSO wells […], cell-free background 0.041
# [14] = arabinose induction (level): Low, raw OD600 reference: median of DMSO wells 0.227, cell-free background 0.041
# [15] = arabinose 100 nM, raw OD600 reference: median of DMSO wells 0.413, cell-free background 0.052
# [16] = arabinose 10000000 nM, raw OD600 reference: median of DMSO wells […], cell-free background 0.052
SMILES,growth [1],"growth [2, 6]","growth [2, 7]","growth [2, 8]","growth [2, 9]","growth [2, 10]","growth [3, 11]","growth [3, 12]","growth [4, 13]","growth [4, 14]","growth [5, 15]","growth [5, 16]"
CCCNC(C)C(=O)Nc1ccccc1C (stereo unspecified) [Prilocaine hydrochloride],0.234 ± 0.0054,0.275 ± 0.011,0.264 ± 0.0046,0.1867 ± 0.0018,0.167 ± 0.0054,0.136 ± 0.0076,0.322 ± 0.093,0.408 ± 0.031,0.1776 ± 0.0016,0.209 ± 0.023,0.427 ± 0.012,0.333 ± 0.008
CC1COc2c(N3CCN(C)CC3)c(F)cc3c(=O)c(C(=O)O)cn1c23 (stereo unspecified) [Ofloxacin],0.04363 ± 5.8e-05,0.0426 ± 0.00057,0.03877 ± 0.00015,0.0435 ± 0.0001,0.03957 ± 0.00029,0.044 ± 0.0001,0.0587 ± 0.0023,0.0597 ± 0.0025,0.0501 ± 0.0018,0.05347 ± 0.00015,0.0542 ± 0.0012,0.05103 ± 0.00031
NC(=O)N1c2ccccc2CC(=O)c2ccccc21 [Oxcarbazepine],0.236 ± 0.0086,0.269 ± 0.015,0.256 ± 0.0035,0.211 ± 0.03,0.171 ± 0.0024,0.146 ± 0.0084,0.225 ± 0.042,0.322 ± 0.043,0.189 ± 0.0098,0.201 ± 0.019,0.403 ± 0.0086,0.321 ± 0.0074
c1coc(CNc2ncnc3nc[nH]c23)c1 [6-Furfurylaminopurine],0.252 ± 0.0041,0.29 ± 0.014,0.252 ± 0.0053,0.209 ± 0.027,0.181 ± 0.0069,0.138 ± 0.0046,0.341 ± 0.068,0.43 ± 0.043,0.209 ± 0.011,0.221 ± 0.024,0.405 ± 0.0075,0.365 ± 0.0057
COc1ccc(C(=O)c2ccccc2O)c(O)c1 [Dioxybenzone],0.125 ± 0.0069,0.116 ± 0.0049,0.124 ± 0.0053,0.107 ± 0.005,0.085 ± 0.0034,0.107 ± 0.0014,0.261 ± 0.022,0.197 ± 0.0098,0.183 ± 0.014,0.23 ± 0.016,0.352 ± 0.05,0.152 ± 0.014
Nc1ncnc2c1ncn2[C@@H]1O[C@H](CO)[C@@H](O)[C@@H]1O [Vidarabine],0.206 ± 0.012,0.273 ± 0.022,0.243 ± 0.011,0.145 ± 0.0058,0.148 ± 0.0035,0.138 ± 0.004,0.36 ± 0.077,0.383 ± 0.0057,0.171 ± 0.03,0.21 ± 0.048,0.429 ± 0.012,0.306 ± 0.0082
Cn1c(=O)c2c(ncn2CCO)n(C)c1=O [Etofylline],0.254 ± 0.003,0.283 ± 0.0029,0.276 ± 0.016,0.228 ± 0.011,0.195 ± 0.0066,0.145 ± 0.0023,0.396 ± 0.053,0.425 ± 0.033,0.192 ± 0.0028,0.264 ± 0.098,0.414 ± 0.0083,0.349 ± 0.0046
N[C@@H](Cc1cc(I)c(Oc2ccc(O)c(I)c2)c(I)c1)C(=O)O [Liothyronine],0.18 ± 0.012,0.211 ± 0.012,0.2 ± 0.0047,0.177 ± 0.0039,0.134 ± 0.0031,0.162 ± 0.003,0.32 ± 0.038,0.152 ± 0.017,0.232 ± 0.0046,0.264 ± 0.017,0.373 ± 0.035,0.272 ± 0.015
CN(C)CCOC(=O)C(c1ccccc1)C1(O)CCCC1 (stereo unspecified) [Cyclopentolate hydrochloride],0.219 ± 0.0068,0.29 ± 0.0093,0.27 ± 0.01,0.183 ± 0.014,0.19 ± 0.018,0.133 ± 0.0078,0.198 ± 0.013,0.334 ± 0.1,0.192 ± 0.021,0.231 ± 0.045,0.4313 ± 0.0024,0.316 ± 0.018
Cc1cc(O)c(C(=O)N[C@@H](C(=O)N[C@@H]2C(=O)N3C(C(=O)O)=C(CSc4nnnn4C)CS[C@H]23)c2ccc(O)cc2)cn1 [Cefpiramide],0.2668 ± 0.0012,0.3183 ± 0.00044,0.245 ± 0.0057,0.217 ± 0.015,0.208 ± 0.027,0.135 ± 0.0067,0.356 ± 0.063,0.375 ± 0.077,0.214 ± 0.007,0.239 ± 0.035,0.419 ± 0.016,0.3403 ± 0.00045
Nc1nc(=O)n([C@@H]2CS[C@H](CO)O2)cc1F [(-)-Emtricitabine],0.238 ± 0.0098,0.285 ± 0.0065,0.248 ± 0.0044,0.254 ± 0.061,0.172 ± 0.0027,0.147 ± 0.005,0.291 ± 0.092,0.419 ± 0.09,0.192 ± 0.024,0.218 ± 0.011,0.412 ± 0.0087,0.337 ± 0.012
Clc1ccc(C(Cn2ccnc2)OCc2c(Cl)cccc2Cl)c(Cl)c1 (stereo unspecified) [Isoconazole],0.0482 ± 0.00036,0.0445 ± 0.0043,0.247 ± 0.037,0.0465 ± 0.0023,0.105 ± 0.12,0.0545 ± 0.0038,0.152 ± 0.079,0.0562 ± 0.006,0.0672 ± 0.015,0.0666 ± 0.02,0.0651 ± 0.02,0.104 ± 0.075
CCS(=O)(=O)CCn1c([N+](=O)[O-])cnc1C [Tinidazole],0.237 ± 0.0086,0.286 ± 0.011,0.256 ± 0.0041,0.198 ± 0.0079,0.169 ± 0.0069,0.139 ± 0.005,0.345 ± 0.048,0.405 ± 0.013,0.204 ± 0.0081,0.212 ± 0.027,0.402 ± 0.0095,0.315 ± 0.0068
